Data taken from PubChem BioAssay (NCI).
Compounds without any hit were thinned out: in the full panel of roughly 79,000, 15% have a hit. Active and inactive are the calls of the source. Rule as the data show it: active = growth inhibition above about 70%; inactive = the rest.

Tests used:
[1] = NCI Yeast Anticancer Drug Screen. Data for the wt1 strain (AID 149);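 also: 0% = growth of vehicle-treated wt1 cultures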; settings: S. cerevisiae wt1 strain (SPY 50644) growth inhibition, hits give high values
Method in brief: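 wt1 yeast, compound-treated; % growth inhibition vs vehicle control.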

[2] = NCI Yeast Anticancer Drug Screen. Data for the rad50EPP+ strain (AID 151);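 also: 0% = growth of vehicle-treated control cultures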; settings: S. cerevisiae rad50 mutant strain, hits give high values
Method in brief: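 Compounds were applied to the rad50EPP+ yeast strain, which bears a defined DNA repair alteration, and growth inhibition was determined relative to vehicle-treated cultures.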

[3] = NCI Yeast Anticancer Drug Screen. Data for the mgt1 strain (AID 153); settings: S. cerevisiae mgt1 mutant growth inhibition, hits give high values
Method in brief: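 Strain: mgt1 yeast, one of a set carrying defined DNA damage repair or cell cycle control alterations. Compound-treated growth compared with vehicle.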

[4] = NCI Yeast Anticancer Drug Screen. Data for the rad50 strain (AID 155);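 also: 0% = growth of vehicle-only cultures of the same strain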; settings: S. cerevisiae rad50 strain growth inhibition, hits give high values
Method in brief: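 Genetically altered yeast (DNA repair pathway); compound treatment; growth inhibition vs vehicle ctrl.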

[5] = NCI Yeast Anticancer Drug Screen. Data for the mec2-1 strain (AID 157); settings: S. cerevisiae mec2-1 strain, hits give high values
Method in brief: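 Strain: mec2-1 (DNA repair/cell cycle alteration). Compound exposure, then growth measured; inhibition expressed relative to vehicle.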

[6] = NCI Yeast Anticancer Drug Screen. Data for the rad14 strain (AID 159);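 also: 0% = growth of vehicle-treated control cultures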; settings: S. cerevisiae rad14 strain growth inhibition, hits give high values
Method in brief: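 Test compounds were applied to a repair-deficient yeast strain. Its growth was then compared with that of cultures given vehicle alone, and inhibition was expressed relative to those controls.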

[7] = NCI Yeast Anticancer Drug Screen. Data for the sgs1 mgt1 strain (AID 161);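 also: 0% = growth of cultures given vehicle only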; settings: S. cerevisiae sgs1 mgt1 strain, hits give high values
Method in brief: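 Mutant yeast exposed to compound; growth scored against vehicle-only wells.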

[8] = NCI Yeast Anticancer Drug Screen. Data for the CLN2oe strain (AID 163);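 also: 0% = growth of vehicle-only control cultures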; settings: S. cerevisiae CLN2oe strain, hits give high values
Method in brief: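 Growth of a genetically modified yeast strain is measured after compound exposure and compared with cultures given vehicle alone.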

[9] = NCI Yeast Anticancer Drug Screen. Data for the bub3 strain (AID 167); settings: S. cerevisiae bub3 mutant strain, hits give high values
Method in brief: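 Yeast carrying a defined mutation is treated with each compound, and growth is compared with that of vehicle-exposed cells to give inhibition.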

[10] = NCI Yeast Anticancer Drug Screen. Data for the wt2 strain (AID 169);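 also: 0% = growth of vehicle-treated yeast cultures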; settings: S. cerevisiae wt2 strain growth inhibition, hits give high values
Method in brief: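 This strain belongs to a panel of yeast strains with defined genetic alterations in DNA damage repair or cell cycle control. Compounds are applied, and growth inhibition is measured against vehicle-treated cultures.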

[11] = NCI Yeast Anticancer Drug Screen. Data for the mlh1 strain (AID 171);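 also: 0% = growth of vehicle-treated control cultures of the same strain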; settings: S. cerevisiae mlh1 strain growth inhibition, hits give high values
Method in brief: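 Growth of the mutant yeast strain after compound exposure, expressed as inhibition relative to vehicle-only controls.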

[12] = NCI Yeast Anticancer Drug Screen. Data for the sgs1 strain (AID 173);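 also: 0% = growth of vehicle-only control cultures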; settings: S. cerevisiae sgs1 mutant, hits give high values
Method in brief: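 Growth of a yeast strain bearing a defined genetic alteration is measured after compound treatment. Inhibition is expressed relative to vehicle-only controls.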

[13] = NCI Yeast Anticancer Drug Screen. Data for the mlh1 rad18 strain (AID 175); settings: S. cerevisiae mlh1 rad18 strain growth inhibition, hits give high values
Method in brief: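 Read-out is yeast growth inhibition, calculated against vehicle-only controls. The compound was applied to a strain engineered with DNA damage repair alterations.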

[14] = NCI Yeast Anticancer Drug Screen. Data for the rad18 strain (AID 177); settings: S. cerevisiae rad18 mutant growth inhibition, hits give high values
Method in brief: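 Growth of the mutant yeast strain after compound exposure, normalised to vehicle-only cultures.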

[15] = NCI Yeast Anticancer Drug Screen. Data for the cln2 rad14 strain (AID 165);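 also: 0% = growth equal to vehicle treated cultures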; settings: S. cerevisiae cln2 rad14 strain, hits give high values
Method in brief: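 Compounds are applied to the cln2 rad14 yeast strain, and growth is then compared with that of vehicle-treated cultures to give inhibition.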

[16] = at 5.0 µM (retest, dose inferred, filed as 0.5)
[17] = at 50.0 µM (retest, dose inferred, filed as 5.0)

Measured: growth inhibition

OC1C#CCSCC#C/C=C\1 (stereo not given)
active: [1]; at 100.0 µM 97% | [2]; at 100.0 µM 86% | [3]; at 100.0 µM 95% | [4]; [17] 100% | [4]; at 50.0 µM 81.3% | [4]; at 100.0 µM 97% | [5]; [17] 100% | [5]; at 50.0 µM 78.4% | [5]; at 100.0 µM 97% | [6]; at 100.0 µM 98% | [7]; [17] 96% | [7]; at 50.0 µM 70.4% | [8]; at 100.0 µM 77% | [9]; [17] 97% | [9]; at 50.0 µM 84.2% | [9]; at 100.0 µM 96% | [10]; at 100.0 µM 95% | [11]; at 100.0 µM 96% | [12]; at 100.0 µM 97% | [13]; [17] 100% | [13]; at 50.0 µM 79.2% | [14]; at 100.0 µM 92%
inactive: [1]; at 1.2 µM 9% | [1]; at 3.7 µM 3% | [1]; at 11.0 µM 14% | [1]; at 33.0 µM 55% | [2]; at 1.2 µM -22% | [2]; at 3.7 µM 15% | [2]; at 11.0 µM 13% | [2]; at 33.0 µM 23% | [3]; at 1.2 µM 9% | [3]; at 3.7 µM 2% | [3]; at 11.0 µM 14% | [3]; at 33.0 µM 43% | [4]; at 1.2 µM -24% | [4]; at 3.7 µM -17% | [4]; [16] 53% | [4]; at 11.0 µM 34% | [4]; at 33.0 µM 65% | [5]; at 1.2 µM 1% | [5]; at 3.7 µM 18% | [5]; [16] 62% | [5]; at 11.0 µM 14% | [5]; at 33.0 µM 54% | [6]; at 1.2 µM 4% | [6]; at 3.7 µM 6% | [6]; at 11.0 µM 12% | [6]; at 33.0 µM 51% | [7]; [16] -4% | [8]; at 1.2 µM -22% | [8]; at 3.7 µM 3% | [8]; at 11.0 µM -15% | [8]; at 33.0 µM -3% | [9]; at 1.2 µM -8% | [9]; at 3.7 µM -16% | [9]; [16] 16% | [9]; at 11.0 µM 17% | [9]; at 33.0 µM -10% | [10]; at 1.2 µM -21% | [10]; at 3.7 µM -17% | [10]; at 11.0 µM 6% | [10]; at 33.0 µM -9% | [11]; at 1.2 µM -1% | [11]; at 3.7 µM 4% | [11]; at 11.0 µM 15% | [11]; at 33.0 µM 46% | [12]; at 1.2 µM 20% | [12]; at 3.7 µM 11% | [12]; at 11.0 µM 27% | [12]; at 33.0 µM 67% | [13]; [16] 62% | [14]; at 1.2 µM -27% | [14]; at 3.7 µM -21% | [14]; at 11.0 µM 4% | [14]; at 33.0 µM 49%

Cc1cccc[c]1[Sn]([Cl])([S]/C(C#N)=N/N=C/c1ccc(N(C)C)cc1)[c]1ccccc1C
active: [3]; at 100.0 µM 91% | [4]; [17] 89% | [4]; at 50.0 µM 97.4% | [4]; at 100.0 µM 94% | [5]; [17] 90% | [5]; at 50.0 µM 98.2% | [5]; at 100.0 µM 93% | [6]; at 100.0 µM 93% | [8]; at 100.0 µM 94% | [15]; [17] 89% | [15]; at 50.0 µM 97.1% | [9]; [17] 92% | [9]; at 50.0 µM 97.2% | [9]; at 100.0 µM 89% | [10]; at 100.0 µM 89% | [11]; at 100.0 µM 90% | [12]; at 100.0 µM 94% | [13]; [17] 86% | [13]; at 50.0 µM 98.4% | [14]; at 100.0 µM 92%
inactive: [1]; at 1.2 µM -4% | [1]; at 3.7 µM -3% | [1]; at 11.0 µM -8% | [1]; at 33.0 µM 35% | [1]; at 100.0 µM 48% | [2]; at 1.2 µM 0% | [2]; at 3.7 µM -1% | [2]; at 11.0 µM 0% | [2]; at 33.0 µM 12% | [2]; at 100.0 µM 13% | [3]; at 1.2 µM -3% | [3]; at 3.7 µM -6% | [3]; at 11.0 µM -8% | [3]; at 33.0 µM 37% | [4]; at 1.2 µM -3% | [4]; at 3.7 µM -1% | [4]; [16] 40% | [4]; at 11.0 µM 12% | [4]; at 33.0 µM 67% | [5]; at 1.2 µM 2% | [5]; at 3.7 µM -1% | [5]; [16] 9% | [5]; at 11.0 µM 8% | [5]; at 33.0 µM 51% | [6]; at 1.2 µM -1% | [6]; at 3.7 µM 3% | [6]; at 11.0 µM 11% | [6]; at 33.0 µM 58% | [8]; at 1.2 µM 0% | [8]; at 3.7 µM 0% | [8]; at 11.0 µM 2% | [8]; at 33.0 µM 53% | [15]; [16] 25% | [9]; at 1.2 µM -8% | [9]; at 3.7 µM -6% | [9]; [16] 34% | [9]; at 11.0 µM 0% | [9]; at 33.0 µM 46% | [10]; at 1.2 µM -1% | [10]; at 3.7 µM -2% | [10]; at 11.0 µM -6% | [10]; at 33.0 µM 32% | [11]; at 1.2 µM 3% | [11]; at 3.7 µM -5% | [11]; at 11.0 µM -4% | [11]; at 33.0 µM 35% | [12]; at 1.2 µM -1% | [12]; at 3.7 µM -3% | [12]; at 11.0 µM -1% | [12]; at 33.0 µM 66% | [13]; [16] 47% | [14]; at 1.2 µM 0% | [14]; at 3.7 µM -2% | [14]; at 11.0 µM 10% | [14]; at 33.0 µM 61%
